Values joined by “and” are separate entries in the source; they are usually repeats but may differ in a detail not shown here. Equal values may be shown once. Active and inactive are the calls of the source.

These results are taken from PubChem BioAssay.

The subject of experiment [1] is Plasmodium falciparum Sir2 (PF13_0152, Sir2A). The experiment is described as follows: Plasmodium falciparum Sir2A binding compounds – biochemical, small-molecule microarray, 635 nm fluorescence, primary screen (AID 1098).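 Also: score merges spot fluorescence intensity with its signal-to-noise ratio.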 The settings on record: fluorescence 635 nm, higher = more signal.
A short description of experiment [2]: probe aDKK1 binding to arrayed compounds – biochemical, biotinylated probe, 635/667 nm fluorescence, primary screen (AID 1099).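 Also: score merges 667nm spot fluorescence with signal to noise across triplicate slides.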 The settings on record: small-molecule microarray, higher = more signal.
Experiment [3] can be described thus: probe aCHRDL2 binding to arrayed compounds – biochemical, biotinylated probe, 635/667 nm fluorescence, primary screen (AID 1100). The settings on record: small-molecule microarray, higher = more signal.
A short description of experiment [4]: change in splice reporter luminescence, either direction, cell-based, HEK293, spliceosome inhibition project, primary screen (AID 1101).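 Also: HEK293 cells carrying a splicing-competent luciferase reporter gene; test concentration not given here.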 Particulars: HEK293 splicing luciferase reporter, 24 h, higher = more signal, called active from +8 up or from −8 down. On the technique in general: Reporter assays use an easily measured gene product as a stand-in for the process of interest.

Experiment [5] has as its target Fibroblast growth factor 10 (Homo sapiens) (UniProt O15520). The experiment is described as follows: compounds binding fibroblast growth factor 10 – biochemical, small-molecule microarray, 635 nm fluorescence, primary screen (AID 1102). The settings on record: FGF10 binding, fluorescence 635 nm, higher = more signal.
Experiment [6] relates to glycogen synthase kinase-3 (GSK3A per assay name; protocol says GSK3B). The experiment is described as follows: compounds binding glycogen synthase kinase-3 – biochemical, small-molecule microarray, 635 nm fluorescence, GSK3A, primary screen (AID 1103). Also: the record names both GSK3A and GSK3B. The settings on record: fluorescence 635 nm, higher = more signal.
For experiment [7], the target named is Epidermal growth factor receptor (Homo sapiens) (UniProt P00533). The experiment is described as follows: compounds binding epidermal growth factor receptor – biochemical, small-molecule microarray, 635 nm fluorescence, primary screen (AID 1104).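 Also: score merges 667 nm emission intensity with spot signal to noise over triplicate slides.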 The settings on record: EGFR binding, higher = more signal.
Chain of Epidermal growth factor receptor (Homo sapiens) (P00533 whole entry, looked up): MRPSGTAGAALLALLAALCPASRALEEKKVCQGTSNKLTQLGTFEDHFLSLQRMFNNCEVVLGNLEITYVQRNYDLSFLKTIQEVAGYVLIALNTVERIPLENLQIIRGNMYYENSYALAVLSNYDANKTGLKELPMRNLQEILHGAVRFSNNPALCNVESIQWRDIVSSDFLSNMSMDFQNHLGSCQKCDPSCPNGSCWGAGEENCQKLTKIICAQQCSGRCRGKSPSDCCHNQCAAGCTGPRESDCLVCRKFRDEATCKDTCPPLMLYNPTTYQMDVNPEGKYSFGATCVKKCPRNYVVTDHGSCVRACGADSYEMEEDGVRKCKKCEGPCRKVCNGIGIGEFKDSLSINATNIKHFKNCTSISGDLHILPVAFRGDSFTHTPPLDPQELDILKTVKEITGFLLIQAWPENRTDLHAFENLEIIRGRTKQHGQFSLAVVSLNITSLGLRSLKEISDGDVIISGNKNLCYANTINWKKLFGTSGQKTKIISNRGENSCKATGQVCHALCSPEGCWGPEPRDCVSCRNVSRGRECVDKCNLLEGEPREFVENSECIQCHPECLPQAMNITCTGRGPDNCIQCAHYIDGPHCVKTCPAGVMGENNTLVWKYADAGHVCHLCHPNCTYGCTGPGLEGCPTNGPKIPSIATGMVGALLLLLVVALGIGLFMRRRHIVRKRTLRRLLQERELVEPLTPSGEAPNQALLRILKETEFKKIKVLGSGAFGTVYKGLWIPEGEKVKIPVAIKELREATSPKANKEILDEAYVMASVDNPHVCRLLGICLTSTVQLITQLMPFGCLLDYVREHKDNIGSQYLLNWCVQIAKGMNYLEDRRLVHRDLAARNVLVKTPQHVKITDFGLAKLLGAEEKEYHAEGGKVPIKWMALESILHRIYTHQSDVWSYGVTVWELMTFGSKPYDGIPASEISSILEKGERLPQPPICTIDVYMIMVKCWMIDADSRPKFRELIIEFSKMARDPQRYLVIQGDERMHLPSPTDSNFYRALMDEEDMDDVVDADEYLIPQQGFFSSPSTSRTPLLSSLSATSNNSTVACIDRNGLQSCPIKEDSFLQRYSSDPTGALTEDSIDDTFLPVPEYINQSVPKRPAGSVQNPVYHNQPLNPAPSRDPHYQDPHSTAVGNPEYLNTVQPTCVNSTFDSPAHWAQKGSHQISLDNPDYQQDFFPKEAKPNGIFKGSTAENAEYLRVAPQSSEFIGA
The target in experiment [8] is Follistatin-related protein 3 (Homo sapiens) (UniProt O95633). The experiment is described as follows: compounds binding follistatin-related protein 3 – biochemical, small-molecule microarray, 635 nm fluorescence, primary screen (AID 1105).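 Also: score merges emission near 667 nm and signal to noise per printed spot across three slides.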 The settings on record: FSTL3 binding, higher = more signal.
Chain of Follistatin-related protein 3 (Homo sapiens) (O95633 whole entry, looked up): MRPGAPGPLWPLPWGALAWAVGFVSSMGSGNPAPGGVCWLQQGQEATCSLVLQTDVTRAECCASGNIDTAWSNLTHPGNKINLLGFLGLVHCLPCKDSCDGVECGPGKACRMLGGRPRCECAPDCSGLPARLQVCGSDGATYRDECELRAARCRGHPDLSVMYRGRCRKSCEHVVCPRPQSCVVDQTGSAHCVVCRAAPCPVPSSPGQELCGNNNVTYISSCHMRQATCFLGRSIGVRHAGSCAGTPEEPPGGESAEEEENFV
Experiment [9] deals with Dickkopf-related protein 1 (Homo sapiens) (UniProt O94907). The experiment is described as follows: small molecules binding DKK1 protein – biochemical, small-molecule microarray, 635 nm fluorescence scan, primary screen (AID 1106).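 Also: score merges emission near 667 nm with signal to noise over three replicate slides.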 Particulars: higher = more signal.
Chain of Dickkopf-related protein 1 (Homo sapiens) (O94907 whole entry, looked up): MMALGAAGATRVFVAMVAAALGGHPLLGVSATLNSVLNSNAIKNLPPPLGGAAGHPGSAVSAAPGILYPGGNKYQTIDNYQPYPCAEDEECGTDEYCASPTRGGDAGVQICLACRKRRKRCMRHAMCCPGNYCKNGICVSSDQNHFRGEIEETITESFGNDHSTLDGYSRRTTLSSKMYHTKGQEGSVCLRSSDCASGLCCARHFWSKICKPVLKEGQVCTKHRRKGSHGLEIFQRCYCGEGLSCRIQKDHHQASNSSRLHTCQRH
Experiment [10] deals with Inhibin beta A chain (activin A). The experiment is described as follows: small molecules binding activin A – biochemical, small-molecule microarray, 635 nm fluorescence scan, primary screen (AID 1107).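 Also: mouse activin A protein probed at 4.33 µg/mL on printed slides; score merges bound-protein fluorescence near 667 nm with spot signal-to-noise.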 Particulars: INHBA, higher = more signal.
In experiment [11] the test system is Human papillomavirus type 1a protein E7 (residues 44-93). The experiment is described as follows: small molecules binding HPV E7 44-93 – biochemical, small-molecule microarray, residues 44-93, 635 nm fluorescence, primary screen (AID 1108).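 Also: E7 fragment applied at 1 µg/mL in TBST for 1 h at 4 C; score combines spot fluorescence with its signal to noise ratio.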 The settings on record: fluorescence 635 nm, higher = more signal.
The nature of experiment [12]: hepatitis C replication reporter changes, two-sided – Huh7 cells, luciferase reporter, HCV replication inhibitor project, primary screen (AID 1109).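 Also: huh7 hepatoma cells harbouring a luciferase neomycin HCV replicon reporter; luciferase luminescence as measure of HCV replicon replication; test concentration not given here.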 The settings on record: Huh7 HCV replicon luciferase reporter, 48 h; higher = more signal.
Experiment [13] concerns the target Left-right determination factor 2 (Homo sapiens) (UniProt O00292). The experiment is described as follows: small molecules binding LEFTY2 protein – biochemical, small-molecule microarray, 635 nm fluorescence scan, primary screen (AID 1110). Particulars: higher = more signal.
In experiment [14] the target is Calmodulin-1 (Homo sapiens) (UniProt P0DP23). The experiment is described as follows: small molecules binding calmodulin-1 with EGTA – biochemical, small-molecule microarray, Cy5-labelled CALM1, profiling panel (AID 1111).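 Also: labelled calmodulin applied in Tris saline Tween buffer holding calcium plus EGTA and DTT.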 The settings on record: Cy5-CALM1 binding fluorescence, higher = more signal.
Experiment [15] shares this target. The experiment is described as follows: small molecules binding Ca-loaded calmodulin-1 – biochemical, small-molecule microarray, Cy5-labelled CALM1, plus calcium, artefact control for SMM control-protein annotation, profiling panel (AID 1112).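 Also: score merges spot fluorescence with signal to noise from triplicate slides.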 The settings on record: Cy5-CALM1 binding fluorescence, higher = more signal.
Experiment [16] can be described thus: probe aWnt5a binding to arrayed compounds – biochemical, biotinylated probe, 635/667 nm fluorescence, primary screen (AID 1113).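 Also: score merges 667 nm fluorescence intensity with signal-to-noise per printed feature.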 Particulars: small-molecule microarray, higher = more signal.
The nature of experiment [17]: probe aShh binding to arrayed compounds – biochemical, biotinylated probe, 635/667 nm fluorescence, primary screen (AID 1114).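 Also: probe is biotin-labelled aShh protein from a stem cell growth factor screen; measures binding of labelled protein to compounds printed on the slide; score merges feature fluorescence at 667 nm with signal-to-noise.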 Particulars: small-molecule microarray, higher = more signal.
Experiment [18] in a line: probe aNog binding to arrayed compounds – biochemical, biotinylated probe, 635/667 nm fluorescence, primary screen (AID 1115).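 Also: probe is biotinylated aNog protein used at 0.15 µg/mL for 1 h at 4 C; z-score combines 667 nm fluorescence of each spot with its signal to noise.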 The settings on record: small-molecule microarray, higher = more signal.
For experiment [19], the target named is Torsin-1A-interacting protein 1 (Homo sapiens) (UniProt Q5JTV8). The experiment is described as follows: compound microarray binding of lysate hLAP1 – cell lysate, small-molecule microarray, COS7 lysate, 635/667 nm fluorescence, primary screen (AID 1116). The settings on record: 635 nm fluorescence, higher = more signal.
Chain of Torsin-1A-interacting protein 1 (Homo sapiens) (Q5JTV8 whole entry, looked up): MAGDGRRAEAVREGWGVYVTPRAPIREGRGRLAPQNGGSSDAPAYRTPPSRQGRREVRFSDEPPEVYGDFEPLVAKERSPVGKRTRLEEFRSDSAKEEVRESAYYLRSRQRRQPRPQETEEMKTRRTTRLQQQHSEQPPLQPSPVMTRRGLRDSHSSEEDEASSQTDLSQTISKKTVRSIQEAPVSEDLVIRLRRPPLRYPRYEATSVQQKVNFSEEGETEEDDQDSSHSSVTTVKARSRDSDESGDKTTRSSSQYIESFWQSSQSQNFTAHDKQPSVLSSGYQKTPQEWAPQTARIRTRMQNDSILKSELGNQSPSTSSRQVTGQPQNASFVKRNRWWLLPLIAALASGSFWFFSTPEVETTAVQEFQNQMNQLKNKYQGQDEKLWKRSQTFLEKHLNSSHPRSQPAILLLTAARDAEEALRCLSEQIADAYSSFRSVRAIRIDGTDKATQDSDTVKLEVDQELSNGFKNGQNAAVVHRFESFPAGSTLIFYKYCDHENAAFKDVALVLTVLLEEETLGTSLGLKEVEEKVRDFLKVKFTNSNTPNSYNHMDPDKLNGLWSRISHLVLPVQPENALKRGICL
For experiment [20], the target named is Alpha-bungarotoxin (Bungarus multicinctus) (UniProt P60615). The experiment is described as follows: compounds binding labelled alpha-BTX control protein – biochemical, small-molecule microarray, Alexa647 label, 635/667 nm fluorescence, artefact control for SMM control protein annotation, profiling panel (AID 1117). The settings on record: alpha-BTX-A647 binding fluorescence, higher = more signal.
Chain of Alpha-bungarotoxin (Bungarus multicinctus) (P60615 whole entry, looked up): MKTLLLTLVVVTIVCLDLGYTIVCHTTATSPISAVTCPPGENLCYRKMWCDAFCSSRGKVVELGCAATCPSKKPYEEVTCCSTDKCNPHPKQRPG

Chain of Fibroblast growth factor 10 (Homo sapiens) (O15520 whole entry, looked up): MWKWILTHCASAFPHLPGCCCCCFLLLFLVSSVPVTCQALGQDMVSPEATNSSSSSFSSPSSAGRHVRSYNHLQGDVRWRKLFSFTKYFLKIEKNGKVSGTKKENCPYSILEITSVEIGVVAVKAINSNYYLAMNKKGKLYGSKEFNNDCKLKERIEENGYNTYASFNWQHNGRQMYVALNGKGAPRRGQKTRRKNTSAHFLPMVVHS
Chain of Left-right determination factor 2 (Homo sapiens) (O00292 whole entry, looked up): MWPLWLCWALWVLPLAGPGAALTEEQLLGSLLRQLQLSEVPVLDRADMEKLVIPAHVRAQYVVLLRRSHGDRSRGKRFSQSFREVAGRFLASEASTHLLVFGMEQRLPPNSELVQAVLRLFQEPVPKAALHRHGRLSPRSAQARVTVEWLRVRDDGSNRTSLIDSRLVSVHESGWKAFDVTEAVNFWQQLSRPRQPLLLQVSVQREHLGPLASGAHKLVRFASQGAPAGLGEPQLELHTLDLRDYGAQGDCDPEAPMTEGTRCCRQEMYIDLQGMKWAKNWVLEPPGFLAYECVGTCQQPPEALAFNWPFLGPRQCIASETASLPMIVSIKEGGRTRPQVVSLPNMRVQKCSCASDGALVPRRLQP

In the case of `CC(CO)N1C(=O)[C@@H]2C3C(=O)OCCC=C[C@H]3OC23C=CCN(Cn2nnc4ccccc42)C(=O)[C@@H]13` (stereo not given in full), the composite z-score was 1.07 and 1.47 in [1]; -0.26 and -0.125 in experiment [2]; 0.683 and 0.303 in [3]; -0.914 and 0.715 in experiment [5]; -1.38 and -0.212 in [6]; -1.56 and -0.105 in experiment [7]. Besides, the composite z-score in experiment [8] is -1.68 and -0.219; in experiment [9], -2.03 and -0.18; in [10] it was -0.785 and 0.234; in experiment [11], -0.394 and 0.27; in experiment [13] it was -0.985 and -0.403; in [14], -0.184 and -0.298. The composite z-score in [15] is 0.73 and -0.573; in experiment [16], -0.25 and 0.0431; in [17], -0.474 and 0.0062; in experiment [18], -0.0103 and -0.142; in experiment [19], -0.393 and 0.0141; in experiment [20], -0.652 and -0.332. Further, the z-score is -0.0985 (inactive) and 0.148 (inactive) in experiment [4]; -1.03 and 0.0704 in experiment [12].
With `C=CCN(CCCC)C(=O)C1N(CCOCCO)C(=O)C2C(C(=O)O)C3C=CC21O3` (stereo not given), the composite z-score in [1] was 1.46 and 0.591; in [2] it was -0.0203 and -0.336; in experiment [3], 1.02 and 0.53; in experiment [5], -1.38 and -1.65; in experiment [6] it was -1.47 and -1.21; in experiment [7], -1.89 and -1.27. Moreover, the composite z-score is -1.5 and -2.25 in [8]; -3.09 and -1.87 in experiment [9]; -3.45 and -2.19 in experiment [10]; -0.0707 and -0.913 in experiment [11]; -2.91 and -1.58 in experiment [13]; -0.794 and -0.296 in experiment [14]. Moreover, the composite z-score in [15] was -0.0435 and 0.108; in experiment [16] it was -0.256 and -0.287; in experiment [17], -0.138; in experiment [18], -0.216 and -0.352; in experiment [19], 1.59 and -0.819; in [20], -1.59 and -0.552. Besides, the z-score was 0.391 (inactive) and 0.915 (inactive) in [4]; 0.367 and 0.91 in [12].
`C=CCN(CCCC)C(=O)C1N(CCCCCCO)C(=O)C2C(C(=O)O)C3C=CC21O3` (stereo not given): the composite z-score in experiment [1] was 1.64 and 0.937; in experiment [2] it was -0.288 and -0.0191; in experiment [3] it was 1.02 and 0.849; in experiment [5] it was -1.87 and -1.39; in experiment [6], -1.1; in experiment [7], -1.93 and -1.35. For the same compound, the composite z-score is -2.74 and -2.04 in experiment [8]; -2.67 and -3.18 in [9]; -2.85 and -2.5 in [10]; -0.498 and -0.27 in [11]; -3.06 and -3.09 in [13]; -0.494 and -0.605 in experiment [14]. Also, the composite z-score in experiment [15] was 0.169 and 0.392; in experiment [16] it was -0.184 and -0.226; in experiment [17] it was 0.0048 and -0.138; in experiment [18] it was -0.349 and -0.318; in experiment [19], -0.423 and 0.349; in experiment [20] it was -1.1 and -1.81. The z-score in [4] was 0.671 (inactive) and -0.0103 (inactive); in [12] it was 0.227 and -0.883.
Take `CC(CO)N1C(=O)[C@@H]2C3C(=O)OCCC=C[C@H]3OC23C=CCN(c2ccc(Cl)cc2)C(=O)[C@@H]13` (stereo not given in full): the composite z-score in [1] is 1.13 and 1.84; in experiment [2] it was -0.0514 and 0.0818; in [3], 0.574 and 0.715; in [5], -1.16 and 0.322; in experiment [6] it was -1.61 and -0.251; in experiment [7], -0.911 and -0.867. The composite z-score in experiment [8] is -1.14 and -0.558; in experiment [9] it was -1.33 and -0.412; in experiment [10], 0.137 and 0.88; in experiment [11] it was -0.999 and 0.188; in experiment [13] it was -0.905 and -1.03; in experiment [14], 0.136 and 0.0733. The composite z-score in [15] was 1.09 and -0.66; in [16], -0.0346 and -0.152; in experiment [17] it was -0.19 and -0.0035; in experiment [18] it was 0.0473 and 0.61; in [19] it was -0.236 and 1.7; in experiment [20], 0.0882 and -0.198. For the same compound, the z-score was 0.14 (inactive) and 0.899 (inactive) in [4]; -0.229 and -0.964 in [12].
Regarding `Cc1ccc(S(=O)(=O)N[C@@H]2COC(=O)CC=C[C@@H](C)[C@@H]3C=C[C@H](O)[C@@H](COC(=O)CC=C[C@H]2C)O3)cc1`, the composite z-score is 0.527 and 0.241 in experiment [1]; -0.553 and -0.331 in experiment [2]; -1.15 and -0.466 in experiment [3]; 0.606 and 0.174 in [5]; 0.126 and 0.233 in [6]; 0.884 and 0.383 in [7]. The composite z-score in experiment [8] is 1.08 and 0.451; in experiment [9], 1.13 and 0.389; in [10], 1.03 and -0.134; in experiment [11] it was -0.813 and -0.0304; in experiment [13] it was 1.21 and 0.343; in [14] it was -0.657 and -0.267. In addition, the composite z-score in experiment [15] is -1.1 and -0.778; in experiment [16] it was -0.172 and -0.0044; in experiment [17] it was -0.0977 and -0.0035; in experiment [18], -0.0965 and -0.116; in experiment [19] it was 0.11 and 0.433; in experiment [20], -0.268 and 0.391. Besides, the z-score in experiment [4] was -0.371 (inactive) and -1.35 (inactive); in [12] it was -0.606 and -1.32.
